Screening results deposited in PubChem BioAssay by several laboratories.
ANO1 block – TMEM16A chloride channel inhibitors, primary screen, cell-based, HTS; Anoctamin-1 (Mus musculus), Q8BHY3; HEK293 TMEM16A/YFP iodide influx fluorescence, ionomycin; normalized B-score (activity score, 25-100; higher = stronger inhibition) at 10 µM; 310,000 compounds, 1.2% hits;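 active = ratio plate-corrected score three or more library SD toward inhibition, starting fluorescence score within five deviations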;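 note: score derived from kinetic fluorescence span divided by baseline fluorescence per well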
MEKK2 WT-MEK5 – modulators of MEK5 binding to wildtype MEKK2, primary screen, biochemical, multiplex bead flow cytometry, Alexa488-MEK5. 290,000 compounds, 1.1% hits. binding response (% of control), % at 10 µM. AID 1531, 2009. Mitogen-activated protein kinase kinase kinase 2 (Homo sapiens), Q9Y2U5. Alexa488-MEK5 binding to MEKK2 WT; actives lie on both sides; in the data active = binding response below about 67% or above about 130%
MEKK2mut PB1 HTS – MEK5 binding signal on mutant MEKK2 PB1, primary screen, biochemical, multiplex bead flow cytometry, Alexa488-MEK5 | Alexa488-MEK5 binding to MEKK2 mutant | percent response, % at 10 µM | 290,000 compounds, 0.35% hits | AID 1530, 2009; in the data active = percent response above about 24%, passing the limit was not always enough
NTR1 ag – agonists of human NTR1, primary screen, imaging, U2OS cells, beta-arrestin-GFP, high content; Neurotensin receptor type 1 (Homo sapiens), P30989; NTR1-U2OS beta-arrestin-GFP spot imaging, agonist mode; activation, % at 20 µM; 330,000 compounds, 0.17% hits; AID 493036, 2011;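 active = activation at or above 40% of the spot to cytoplasm intensity ratio, with at least 20 cells analyzed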;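 note: 0% = DMSO without peptide and 100% = 100 nM NTR1 peptide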
Target sequence (P30989 whole entry, looked up): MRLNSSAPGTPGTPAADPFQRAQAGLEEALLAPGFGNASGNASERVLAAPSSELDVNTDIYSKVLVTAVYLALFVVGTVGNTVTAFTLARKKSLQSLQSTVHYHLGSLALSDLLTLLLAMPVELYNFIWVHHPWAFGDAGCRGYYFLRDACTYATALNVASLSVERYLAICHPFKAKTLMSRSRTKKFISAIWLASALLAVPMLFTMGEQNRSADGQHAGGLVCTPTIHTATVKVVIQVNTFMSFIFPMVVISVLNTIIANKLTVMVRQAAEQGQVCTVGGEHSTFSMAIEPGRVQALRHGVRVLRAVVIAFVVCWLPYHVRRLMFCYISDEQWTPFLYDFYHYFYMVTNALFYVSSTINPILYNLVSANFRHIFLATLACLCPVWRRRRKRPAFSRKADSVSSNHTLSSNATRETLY
MEKK3 PB1 HTS – modulators of MEKK3-MEK5 PB1 binding, primary screen, biochemical, wildtype MEKK3, multiplex bead flow cytometry, Alexa488-MEK5; Mitogen-activated protein kinase kinase kinase 3 (Homo sapiens), Q99759; bead-based flow cytometry, Alexa488-MEK5 binding to MEKK3; actives lie on both sides; 0 = blocked by unlabeled MEK5, 100 = vehicle; binding response (% of control), % at 10 µM; 290,000 compounds, 1.4% hits; AID 1529, 2009;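 active = binding response more than 3 SD above or below the average of its plate-row segment, actives on both sides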;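 note: Alexa488 bead fluorescence after subtracting the streptavidin-only scavenger bead signal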
TMEM16A act – TMEM16A chloride channel activators or potentiators, primary screen, cell-based, HTS | Anoctamin-1 (Mus musculus), Q8BHY3 | HEK293 TMEM16A/YFP-H148Q/I152L, iodide quench fluorescence; active compounds read low | B-score at 10 µM | 340,000 compounds, 0.3% hits;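 active = fluorescence-ratio B-score plate-corrected deviation score at least 3 library SD below zero, with starting fluorescence score within 5 deviations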;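 note: channel opened by trigger with iodide after compound preincubation; score built on the fluorescence ratio of max minus min over baseline; more negative score means more quench and so TMEM16A activation or potentiation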
MEKK2wt confirm – modulators of MEK5 binding to wildtype MEKK2, confirmation, biochemical, single concentration, multiplex bead flow cytometry | shares compounds with MEKK3 PB1 HTS | Alexa488-MEK5 binding to MEKK2 WT; actives lie on both sides | binding response (% of control), % at 10 µM | 5,900 compounds, 2.4% hits; in the data active = binding response below about 16% or above about 210%; inactive = in between
MEKK2mut confirm – mutant MEKK2 PB1-MEK5 binding signal retest – biochemical, single concentration, multiplex bead flow cytometry, confirmation | shares compounds with MEKK3 PB1 HTS | Alexa488-MEK5 binding to MEKK2 mutant | percent response, % at 10 µM | 5,900 compounds, 2% hits | AID 1893, 2009; in the data active = percent response mostly above about 71%, no sharp cut-off; inactive = mostly below about 38%;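 note: higher means compound restores mutant binding toward wildtype level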
MEKK3 confirm – MEKK3 wild-type PB1 binding to MEK5, inhibitors, confirmation, biochemical, bead multiplex flow cytometry, single concentration, wildtype; binding response (% of control), % at 10 µM; 5,900 compounds, 1.8% hits; AID 1894, 2009; Alexa488-MEK5 binding to MEKK3; active compounds read low; shares compounds with MEKK3 PB1 HTS;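 active = binding response below 72% of control, or above a set upper limit, though filed actives all read lower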;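 note: 100% = DMSO only wells and 0% = binding blocked by excess unlabeled MEK5; lower values mean stronger disruption of MEK5 binding to MEKK3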
Numbers without * were called inactive; i = inactive; / = not tested or not shown; ! = not active in a repeat; [ ] = another dose, or the depositor's remark. Only some compounds are listed: those with a hit (about 3.4% of all), similar ones and a draw of the others.

SMILES	ANO1 block	MEKK2 WT-MEK5	MEKK2mut PB1 HTS	NTR1 ag	MEKK3 PB1 HTS	TMEM16A act	MEKK2wt confirm	MEKK2mut confirm	MEKK3 confirm
CC[C@H](C)NC(=O)CCCCCn1c(=S)[nH]c2c([nH]c3ccc(OC)cc32)c1=O	i	118.0	5.0	-1.3	138.0*	i	97.0	-3.0	102.0
Cc1cc(OCc2cc(C(=O)N(C)C3CCOC3)no2)cc(C)c1Cl (stereo unspecified)	i	106.0	-1.0	0.2	101.0	i	/	/	/
Cc1ccc(-c2nc(N)sc2CC(=O)OCC(=O)N2C(C)CCCC2C)cc1 (stereo unspecified)	i	111.0	1.0	3.2	140.0*	i	98.0	-5.0	101.0
CC(=O)c1ccc(OC(=O)CCc2nc3ccccc3s2)cc1	i	102.0	-4.0	1.1	99.0	i	/	/	/
CCOC(=O)c1cn[nH]c1NC(=S)Nc1ccc(OC)cc1	i	62.0	-21.0	0.5	50.0*[inhibitor]	i	106.0	-1.0	106.0
CCOC(=O)c1oc2nc(CC(C)C)c3c(c2c1N)CCC3	i	99.0	-2.0	5.3	100.0	i	/	/	/
CCOc1ccc(Cn2ccnc2)cc1[N+](=O)[O-]	i	106.0	3.0	1.4	129.0*	i	105.0	4.0	106.0
COc1cccc(O)c1CN1CCC(C(=O)Nc2ccc(Oc3cccnc3)cc2)CC1	i	114.0	11.0	-0.8	101.0	i	/	/	/
CC1CCN(S(=O)(=O)N2CCC(C(=O)NCCC3=CCCCC3)CC2)CC1	i	70.0	-23.0	0.3	70.0*[inhibitor]	i	101.0	2.0	107.0
Cc1ccc(C(=O)CSc2nnc(-c3ccccc3)o2)cc1	i	-2.0*[inhibitor]	-2.0	0.1	1.0*[inhibitor]	i	99.0	0.0	103.0
COc1cccc(NC(=O)C2CCCO2)c1 (stereo unspecified)	i	104.0	1.0	-0.4	105.0	i	/	/	/
CC(=O)c1ccc(N2CCc3ccccc3C2)c([N+](=O)[O-])c1	i	73.0	-12.0	-0.2	72.0*[inhibitor]	i	85.0	-9.0	84.0
Nc1nnc(SCC(=O)Nc2sc3c(c2C(=O)c2ccccc2)CCCC3)s1	i	98.0	-1.0	6.7	102.0	i	/	/	/
Cc1ccc(NC(=O)c2cccs2)cc1	i	95.0	-4.0	0.4	98.0	i	/	/	/
OC(COc1cccc2ccccc12)CN1CCN(c2ccc(Cl)cc2)CC1 (stereo unspecified)	i	144.0*!	-2.0	26.2	102.0	i	113.0	8.0	105.0
CN1C(=O)Cc2cc(S(=O)(=O)NCc3cccs3)ccc21	i	88.0	-22.0	0.3	92.0	i	/	/	/
COc1ccc(/C=C/C(=O)N2CCN(S(=O)(=O)/C=C/c3ccccc3)CC2)cc1OC	i	108.0	0.0	2.7	145.0*	i	102.0	6.0	104.0
CCN(CC(=O)Nc1c(F)cccc1F)C(=O)COc1ccc2c(C)cc(=O)oc2c1	i	44.0*[inhibitor]	-14.0	-0.7	41.0*[inhibitor]	i	96.0	-6.0	100.0
